# USP1 inh = blocks the human USP1/UAF1 deubiquitinase complex. O94782. recombinant USP1/UAF1, Ub-Rhodamine cleavage fluorescence. AID 743255. 0.23% of 390,000 active. Potency, µM (series often up to 57.1 µM), for inactives: at the top dose activity change, negative = inhibition, hits mostly inhibitors; further: on the % scale 0 is the no-effect control and ±100 the full control effect; nearly all actives have a fitted effect of over 60% in size
# Target sequence (O94782 whole entry, looked up): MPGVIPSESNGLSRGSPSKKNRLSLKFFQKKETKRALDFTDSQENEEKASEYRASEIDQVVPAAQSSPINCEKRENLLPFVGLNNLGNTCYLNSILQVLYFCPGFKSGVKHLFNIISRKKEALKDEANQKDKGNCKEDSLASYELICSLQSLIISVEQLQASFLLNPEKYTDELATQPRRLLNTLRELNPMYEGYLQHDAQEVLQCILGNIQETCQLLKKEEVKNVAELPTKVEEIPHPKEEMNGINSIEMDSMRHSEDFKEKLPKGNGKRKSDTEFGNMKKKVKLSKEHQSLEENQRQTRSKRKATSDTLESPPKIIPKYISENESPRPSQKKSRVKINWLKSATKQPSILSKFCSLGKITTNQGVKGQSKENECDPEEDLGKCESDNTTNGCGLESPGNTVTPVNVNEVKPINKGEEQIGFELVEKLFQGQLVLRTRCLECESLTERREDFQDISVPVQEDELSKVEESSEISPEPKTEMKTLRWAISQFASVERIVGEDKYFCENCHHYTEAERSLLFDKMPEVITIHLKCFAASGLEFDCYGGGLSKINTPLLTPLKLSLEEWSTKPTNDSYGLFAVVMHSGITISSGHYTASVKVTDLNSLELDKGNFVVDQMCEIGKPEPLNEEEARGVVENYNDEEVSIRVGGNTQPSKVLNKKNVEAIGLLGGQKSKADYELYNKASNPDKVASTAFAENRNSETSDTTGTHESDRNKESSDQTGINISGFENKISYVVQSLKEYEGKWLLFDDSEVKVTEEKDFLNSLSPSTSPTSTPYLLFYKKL
#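 High-throughput fluorogenic screen: 1nM USP1/UAF1 complex, Ub-Rho substrate 150nM final, 50mM HEPES pH 7.8 with 0.5mM EDTA, 0.1 mg/ml BSA, 1mM TCEP and 0.01% Tween-20.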
# EPAC1 ag = activates human EPAC1 exchange factor; O95398; EPAC1 agonist qHTS, biochemical assay; response scale: 100% = response to 6.5 mM cAMP; Potency, µM (series often up to 154 µM), inactives show top-dose activation, usual class: activators; 0.073% of 360,000 active; further: nearly all actives have a fitted effect of over 60% in size
#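 Read-out is the fluorescence drop as BODIPY-GDP leaves Rap1B (480 nm excitation, 540 nm emission), recorded every 5 minutes over 30 minutes. Reactions held 100 nM EPAC1, 250 nM Rap1B–BODIPY-GDP and 50 uM GDP, with 6.5 mM cAMP setting full activation.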
# EPAC2 ag = agonists of human EPAC2 (RAPGEF4). EPAC2 activation, biochemical qHTS; response scale: 100% = 6.5 mM cAMP response. Potency, µM (highest dose often 154 µM), for the others: at the highest dose activation, most hits filed as activators. 0.079% of 360,000 active. Q8WZA2; further: nearly all actives have a fitted effect of over 50% in size
#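 Setup: EPAC2 100 nM, labeled Rap1B complex 250 nM, free GDP 50 uM. Compound titrations pinned in, brief spin, 5 min room temperature incubation. Kinetic fluorescence read over 30 min, normalized to 6.5 mM cAMP.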
# EPAC2 antag = blocks human EPAC2 exchange factor | Q8WZA2 | EPAC2 GEF exchange of Rap1B-BODIPY-GDP, fluorescence | Potency, µM (top dose mostly 114 µM), for the others: at the top dose activity, negative = inhibition, usual class: inhibitors | 0.18% of 360,000 active | AID 720708; further: on the % scale 0 is the no-effect control and ±100 the full control effect; nearly all actives have a fitted effect of over 45% in size
# VDR inh = vitamin D3 receptor (human) inhibition | P11473 | VDR-SRC2-3 peptide fluorescence polarization, 2 h | Potency, µM, for the others: max response, negative = inhibition, actives largely listed as inhibitors | 0.93% of 400,000 active; further: on the % scale 0 is the no-effect control and ±100 the full control effect
#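 Compounds are added to VDR with labelled SRC2-3 coactivator peptide and held 2 h at room temperature. Inhibition of the VDR–peptide interaction is then read as a change in fluorescence polarization.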
# EPAC1 antagonist = antagonists of human EPAC1 | O95398 | Potency, µM (series often up to 115 µM), for inactives: at the top dose activity change, negative = inhibition, most hits filed as inhibitors | EPAC1 GEF assay, Rap1b-BODIPY-GDP exchange fluorescence | AID 720709 | 0.14% of 360,000 active;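 further: plate controls were vehicle for no effect and positive control for full effect; nearly all actives have a fitted effect of over 50% in size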
# Active calls of the source: *; ? = inconclusive; / = no result shown; ! = not active in a repeat. An excerpt weighted towards active compounds, which were near 1.2% of everything screened. The call rests on the fitted dose curve; in most records, active means well fitted curve in the direction sought with a large enough effect; inconclusive means small, poorly fitted or top-dose-only effect, or another doubt; inactive means no such curve, though single readings can be large; an effect the other way counts as inactive or inconclusive. Potency means the concentration at half of the fitted maximal effect.
SMILES,USP1 inh,EPAC1 ag,EPAC2 ag,EPAC2 antag,VDR inh,EPAC1 antagonist
C=CCSc1nnc(NC(=O)c2nc(SCC)ncc2Cl)s1,-16.4%,0.0%,3.6%,4.5%,-6.0%,0.0%
O=C(Nc1ccc2nc(-c3ccco3)c(-c3ccco3)nc2c1)N1CCCCCC1,31.6µM*,-0.9%,1.2%,2.8%,?,39.8µM*
Cc1ccc(-n2nnnc2-c2cnoc2-c2cccc(F)c2)cc1,-5.0%,9.8%,17.5%,-1.8%,50.1µM*,-22.2%
O=C1S/C(=C\c2ccc(N3CCOCC3)o2)C(=O)N1c1ccccc1,28.2µM*,12.3%,89.1µM*,30.5%,?,-8.5%
C=C1N[C@]2(C(=O)COC(C)=O)[C@@H](C[C@H]3[C@@H]4CCC5=CC(=O)C=C[C@]5(C)[C@H]4[C@@H](O)C[C@@]32C)O1,/,/,/,/,1.1%,/
COc1ccc(NC(=O)Cn2c3ncccc3c(=O)n2-c2ccc(C)c(C)c2)c(OC)c1,-17.3%,/,/,/,6.8%,/
CCSC1=NSC2=NC(=O)/C(=C\c3coc4ccccc4c3=O)C(=N)N12,22.4µM*,44.7µM*,100µM*,73.5%,79.4µM*,86.3%
Nc1nc2[nH]cc(CCc3ccc(C(=O)NC(CCC(=O)O)C(=O)O)cc3)c2c(=O)[nH]1 (stereo unspecified),/,/,/,/,2.9%,/
Cc1ccc(S(=O)(=O)Nc2ccccc2-c2ccccc2NS(=O)(=O)c2ccc(C)cc2)cc1,-24.3%,12.5%,5.8%,-8.8%,2.6%,-25.9%
Cc1ccc(S(=O)(=O)c2cnc(-c3ccccc3)[nH]c2=O)cc1,/,/,/,/,-4.6%,/
O=C(O)c1ccc2c(=O)n(Cc3ccccc3)c(SCc3ccc([N+](=O)[O-])cc3)nc2c1,-18.3%,3.8%,5.8%,-11.8%,79.4µM*,-11.6%
COc1ccc(-c2nc3cnc(N4CCNCC4)nc3n(Cc3cccs3)c2=O)cc1,/,/,/,/,72.4%,/
COc1ccc2cc(Br)ccc2c1CC(=O)N(C)C,-17.3%,-5.3%,2.5%,-2.0%,0.2%,-0.6%
COc1ccc(SCC(CC(C)C)N2CCN(C)CCC2=O)cc1 (stereo unspecified),/,/,/,/,3.0%,/
CCCCCCN1C=CC(=C/C=C(\C#N)C(=O)OCC)C=C1,68.5%,8.4%,21.9%,48.0%,-20.3%,-5.5%
COCCn1c(=O)c(-c2cn(C)c3ccccc23)nc2cnc(Oc3ccc(OC)cc3)nc21,/,/,/,/,-6.0%,/
CC(=O)SC1CC2=CC(=O)CC[C@]2(C)C2CC[C@@]3(C)C(CC[C@@]34CCC(=O)O4)C12 (stereo partly specified),/,/,/,/,0.0%,/
Cc1nn(-c2ccc(Cl)cc2)c(=O)c2ccccc12,-16.0%,9.1%,3.5%,-7.5%,3.7%,-12.6%
Cc1ccc(S(=O)(=O)N2[C@@H](c3ccc(Cl)c(Cl)c3)C(C(=O)O)=C[C@H]2CC2CCCC2)cc1,?,-14.5%,-2.7%,?,-27.9%,50.1µM*
CCC(C(=O)NCCCN(CC)CC)n1ncn2c(cc3occc32)c1=O (stereo unspecified),-21.2%,/,/,/,2.6%,/
CC1=NN(c2nc(-c3ccccc3)cs2)C(=O)C1,-13.4%,-13.7%,2.4%,1.5%,-3.7%,79.4µM*
O=C(O)COc1ccc2ccccc2c1,/,/,/,/,3.7%,/
CCCc1ccc(OCC(=O)Nc2sc3c(c2C(=O)OCC)CCC(C(C)(C)C)C3)cc1 (stereo unspecified),1.4%,/,/,/,-13.6%,/
O=C(/C=C/c1ccccc1)c1cccs1,/,/,/,/,11.2µM*,/
Fc1cccc(/C=C2\CCCC3=C2NC(=S)NC3c2cccc(F)c2)c1 (stereo unspecified),-22.2%,-5.7%,7.6%,11.6%,79.4µM*,-1.6%
SMILES,USP1 inh,EPAC1 ag,EPAC2 ag,EPAC2 antag,VDR inh,EPAC1 antagonist
Fc1cc(F)cc(-c2oncc2-c2nnnn2-c2ccccc2)c1,-13.4%,-1.9%,5.0%,16.0%,-19.0%,-0.7%
O=C(NCc1ccccc1Br)c1cccc2c1C(=O)c1ccc(-c3ccc(OC(F)(F)F)cc3)cc1S2(=O)=O,-7.6%,-23.6%,-10.7%,-0.4%,2.1%,-29.2%
OCc1ccc(-c2ccc(-c3ccc(CO)s3)o2)s1,/,/,/,/,10µM*,/
O=C1NC(=O)/C(=C/c2ccc(N3CCOCC3)o2)N1,-1.9%,1.1%,11.2%,-6.5%,79.4µM*,-14.5%
CCCCn1c(SCc2ccc(Cl)cc2)nc2c1c(=O)[nH]c(=O)n2C,-9.1%,-21.7%,-2.1%,-5.9%,89.1µM*,-10.1%
[O-][n+]1ccccc1SSc1cccc[n+]1[O-],/,/,/,/,5.62µM*,/
CN(C)c1ccc2c(O)cc(=O)n(C)c2c1,-16.3%,1.4%,-3.8%,3.1%,31.6µM*,0.3%
COc1ccccc1C1C=C(c2ccc(Cl)cc2)Nc2nc(-c3ccc(Cl)cc3)nn21 (stereo unspecified),-11.9%,/,/,/,?,/
COCCn1c(=O)c(-c2cccs2)nc2cnc(N(C)C)nc21,/,/,/,/,-2.3%,/
COc1ccc2c(c1O)-c1ccccc1CCN(C)C2,17.3%,-4.6%,4.8%,9.5%,-9.8%,-8.0%
CCC1(c2ccc(O)cc2)NC(=O)NC1=O (stereo unspecified),/,/,/,/,8.8%,/
CCOC(=O)c1c(NC(=O)c2cc(C)on2)sc(C)c1C,13.0%,/,/,/,79.4µM*,/
CN(C)c1nc(OCCNC(=O)Nc2ccccc2)nc(N2CCCCC2)n1,-15.7%,-0.2%,-7.0%,-8.8%,-11.5%,-23.6%
COc1ccc(NC(=O)c2sc(=S)[nH]c2N)cc1,-6.2%,3.2%,3.3%,-0.3%,50.1µM*,4.5%
COCCN(CC(=O)NCC1CCCO1)C(=O)CCC(=O)Nc1ccccn1 (stereo unspecified),-10.8%,9.6%,12.4%,-12.2%,35.5µM*,2.2%
C/C=C/C(=O)[C@@H](C)[C@@H](/C=C/C[Si](C)(C)C)c1ccccc1,/,/,/,/,-15.7%,/
Cc1ccc(S(=O)(=O)N2CCCN(c3nc(-c4cccs4)nc4ccccc34)CC2)cc1,/,/,/,/,-28.3%,/
